Assay results: ChEMBL document CHEMBL1157539, “Thousands of chemical starting points for antimalarial lead identification” (Nature, 2010)

system: Plasmodium falciparum; test: GSK_TCMDC: Inhibition of Plasmodium falciparum 3D7 in whole red blood cells, using parasite LDH activity as an index of growth. Test compounds present at 2uM; format: functional

Row | SMILES | Inhibition [%]
1 | CC1c2cccc(O)c2CCN1CCc1ccc(Cl)c(Cl)c1.Cl (stereo unspecified) | 100
2 | c1ccc(CN2CCc3cc4nccc(N5CCNCC5)c4cc32)cc1 | 100
3 | COc1cc2nc(N3CCC(CNC(=O)c4ccc(-c5ccc(C(F)(F)F)cc5)cc4)CC3)nc(N)c2cc1OC | 100
4 | COc1ccc(C2(CNCC(O)c3cccc([N+](=O)[O-])c3)CCCCC2)cc1OC.Cl (stereo unspecified) | 95
5 | COc1ccc(Nc2nc(=Nc3ccccc3)nc(NN=Cc3cc(Cl)ccc3O)[nH]2)cc1 | 100
6 | CCn1c(-c2nonc2N)nc2c(-c3cccc(NC(=O)Nc4cccc(Cl)c4)c3)ncc(OCCCN)c21.O=C(O)C(F)(F)F | 91
7 | CCCCCC(C)C(C)c1cc(O)c2c(c1)OC(C)(C)CC2(O)c1ccccn1 (stereo unspecified) | 98
8 | Cl.NOCCCOc1ccc(Cl)cc1 | 98
9 | COc1ccc(Nc2nccc(-c3ccc(NC(=O)c4cc5cc(F)ccc5[nH]4)cc3)n2)cc1 | 91
10 | CC(Oc1cccc(Cl)c1)C(=O)N1CCc2ccccc21 (stereo unspecified) | 94
11 | CCOc1cc(C(=O)NC2CCN(Cc3ccccc3)C2)ccc1-c1nc2cc(Cl)ccc2[nH]1 (stereo unspecified) | 98
12 | CC(C)(C)c1cc(C(=O)Nc2ccc(C(=N)N)cc2)c(O)c(C(C)(C)C)c1.O=C(O)C(F)(F)F | 100
13 | COc1ccc(CCNCCCCCCNCCCc2ccc(Cl)cc2)cc1OC.Cl | 96
14 | CN1CCN(CCCNCc2cccc(Nc3nccc(Nc4ccc(Oc5ccccc5)cc4)n3)c2)CC1 | 100
15 | O=C(CCCCCNC(=O)c1ccc(O)c(-c2ccc(Cl)c(Cl)c2)c1)NC1CCCCCC1 | 92
16 | COc1cc(OCCCN(C)Cc2ccc(OC)c(OC)c2)ccc1NC(=O)c1cccc2c(O)c3cccc(F)c3nc12 | 94
17 | COc1ccc(-c2ccc(CN(C)C3CCC(NC(=O)c4cc5ccccc5[nH]4)CC3)cc2)cn1 (stereo unspecified) | 88
18 | C[C@@H](NC(=O)NC(CCN1CCC2(CC1)CN(S(C)(=O)=O)c1ccccc12)c1ccc(Cl)c(Cl)c1)c1ccccc1 (stereo partly specified) | 92

Row | SMILES | Inhibition [%]
19 | CCN(CC)CCN(Cc1ccc(-c2ccc(Cl)s2)cc1)C(=O)Cn1c(CCc2cccc(F)c2F)nc(=O)c2ccccc21.O=C(O)C(O)C(O)C(=O)O | 96
20 | Cc1cc(NCCC(=O)NCc2cccc(F)c2)nc(Nc2ccccc2)n1.O=C(O)C(F)(F)F | 94
21 | CC(=O)Nc1ncc(C(=O)Nc2ccc(-c3cccc(-c4nc5cc(C(F)(F)F)ccc5[nH]4)c3)cc2)s1 | 100
22 | CC(=O)Nc1cccc(NC(=O)CSc2ccc(-c3nc4ccccc4[nH]3)cn2)c1 | 97
23 | O=C(O)C(F)(F)F.O=c1ccc2ccc(F)c3c2n1CC3CN1CCC(NCc2ccc(-c3cccc(Cl)c3)nc2)CC1 (stereo unspecified) | 96
24 | CSc1ccc(CN2CCC(NC(=O)c3ccc(-c4cccc(C(F)(F)F)c4)s3)CC2)cc1.O=C(O)C(F)(F)F | 90
25 | c1ccc(OCCOc2ccc(Nc3ccnc4cc5ccccc5cc34)cc2)cc1 | 100
26 | NC1CCCN(Cc2ccc(-c3cccc(-c4nc5ccccc5[nH]4)c3)cc2)C1.O=C(O)C(F)(F)F (stereo unspecified) | 95
27 | O=C(Cn1c(SCc2cccc(F)c2F)cc(=O)c2ccccc21)N(CCc1c[nH]cn1)Cc1ccc(-c2ccc(C(F)(F)F)cc2)cc1 | 100
28 | COc1ccc(Nc2nccc(N3CCC(NS(=O)(=O)c4ccc(NC(C)=O)cc4)C3)n2)cc1 (stereo unspecified) | 100
29 | Cc1cccc(Nc2nccc(NCC(O)c3cccc(C(F)(F)F)c3)n2)c1 (stereo unspecified) | 100
30 | CCOc1cc(C(=O)N[C@@H](Cc2ccccc2)[C@H](O)CNCc2cc(OC)cc(OC)c2)cc(N2CCCS2(=O)=O)c1.Cl | 94
31 | CN1CCN(c2cc3c(cc2Cl)CCN3C(=O)Cc2ccc(Cl)c(NC(=O)Nc3cccc(C#N)c3)c2)CC1 | 99
32 | COc1cc(CCOc2c(C)nc(N)nc2N)cc(OC)c1OC.Cl | 93
33 | Cc1cccc(CNc2nc(C)cc(N[C@@H](CC(C)C)C(=O)NCCOc3ccccc3)n2)c1.O=C(O)C(F)(F)F | 93
34 | Cc1cc(-c2ccc3c(c2)CCN(CCC2CCC(NC(=O)/C=C/c4ccccc4F)CC2)CC3)on1.Cl (stereo unspecified) | 94
35 | CC(C)(CN)c1nc(-c2ccc(Br)c(O)c2)c(-c2ccncc2)[nH]1.Cl | 96
36 | S=C(NCCN1CCOCC1)Nc1ccccc1 | 94
